BLM helicase inh = qHTS Assay for Inhibitors of Bloom's syndrome helicase (BLM); RecQ-like DNA helicase BLM (Homo sapiens), P54132; recombinant BLM DNA unwinding, fluorescence dequenching; Potency, µM (series often up to 56.1 µM), without a hit: at the top dose activity change, negative = inhibition, actives largely listed as inhibitors; 0.2% of 350,000 active; AID 2528, 2010;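 further: plate controls were vehicle for no effect and no enzyme for full effect; nearly all actives have a fitted effect of over 35% in size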
Target sequence (P54132 whole entry, looked up): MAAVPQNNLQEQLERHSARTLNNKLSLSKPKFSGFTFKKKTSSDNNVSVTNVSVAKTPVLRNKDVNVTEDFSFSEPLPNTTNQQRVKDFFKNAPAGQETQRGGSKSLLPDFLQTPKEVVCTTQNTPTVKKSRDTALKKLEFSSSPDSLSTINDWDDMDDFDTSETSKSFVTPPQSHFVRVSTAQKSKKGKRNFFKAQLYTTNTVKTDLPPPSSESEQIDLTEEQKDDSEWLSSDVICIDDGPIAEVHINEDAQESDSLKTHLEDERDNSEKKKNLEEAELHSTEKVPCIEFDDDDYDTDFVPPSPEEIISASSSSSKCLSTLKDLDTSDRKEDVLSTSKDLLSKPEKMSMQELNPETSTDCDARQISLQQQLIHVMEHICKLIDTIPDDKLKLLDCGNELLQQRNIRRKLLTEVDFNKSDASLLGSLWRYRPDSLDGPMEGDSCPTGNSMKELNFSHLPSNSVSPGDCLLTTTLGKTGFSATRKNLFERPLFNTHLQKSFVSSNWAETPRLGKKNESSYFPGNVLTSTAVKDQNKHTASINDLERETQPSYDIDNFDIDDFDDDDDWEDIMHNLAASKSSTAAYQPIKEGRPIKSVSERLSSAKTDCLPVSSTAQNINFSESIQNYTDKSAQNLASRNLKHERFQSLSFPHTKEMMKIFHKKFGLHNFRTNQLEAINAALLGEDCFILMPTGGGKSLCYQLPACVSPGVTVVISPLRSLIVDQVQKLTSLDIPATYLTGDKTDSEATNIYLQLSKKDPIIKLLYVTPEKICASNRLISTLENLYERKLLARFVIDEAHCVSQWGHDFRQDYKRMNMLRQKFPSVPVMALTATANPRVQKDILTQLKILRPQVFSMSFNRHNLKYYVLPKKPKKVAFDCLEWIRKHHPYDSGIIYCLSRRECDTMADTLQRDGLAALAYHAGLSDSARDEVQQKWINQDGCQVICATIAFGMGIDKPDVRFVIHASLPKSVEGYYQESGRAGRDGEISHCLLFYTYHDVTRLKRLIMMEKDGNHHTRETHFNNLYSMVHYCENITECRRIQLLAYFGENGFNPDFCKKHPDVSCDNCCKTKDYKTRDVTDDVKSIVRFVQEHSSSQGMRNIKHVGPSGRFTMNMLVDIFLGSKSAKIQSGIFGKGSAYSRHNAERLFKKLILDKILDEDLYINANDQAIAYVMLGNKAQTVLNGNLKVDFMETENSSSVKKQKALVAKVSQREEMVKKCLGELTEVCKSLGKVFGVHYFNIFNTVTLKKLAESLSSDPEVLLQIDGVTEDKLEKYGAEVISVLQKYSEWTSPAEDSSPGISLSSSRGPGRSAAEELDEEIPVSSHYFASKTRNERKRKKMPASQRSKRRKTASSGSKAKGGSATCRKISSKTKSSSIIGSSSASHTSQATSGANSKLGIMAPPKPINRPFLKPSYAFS
TDP1 inh = qHTS Assay for Inhibitors of Tyrosyl-DNA Phosphodiesterase (TDP1) | recombinant TDP1, AlphaScreen DNA substrate cleavage | Tyrosyl-DNA phosphodiesterase 1 (Homo sapiens), Q9NUW8 | Potency, µM (top dose mostly 130 µM), without a hit: top-dose activity change, negative = inhibition, actives largely listed as inhibitors | 0.28% of 350,000 active; further: nearly all actives have a fitted effect of over 40% in size
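AlphaScreen read-out: signal falls as enzyme removes the 3' tyrosine-FITC from a 5'-biotinylated DNA oligo (15 nM, 5 min, RT). Enzyme was E. coli-made recombinant Tdp1 at 1 nM, exposed to compound for 15 min beforehand; beads 10 ug/ml, 10 min.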
APE1 inh = qHTS Assay for Inhibitors of the Human Apurinic/apyrimidinic Endonuclease 1 (APE1); DNA repair nuclease/redox regulator APEX1 (Homo sapiens), P27695; recombinant APE1, TAMRA/BHQ-2 abasic DNA cleavage fluorescence; Potency, µM (series often up to 65.8 µM), for inactives: at the highest dose activity change, negative = inhibition, actives largely listed as inhibitors; 0.35% of 350,000 active;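 further: plate controls were vehicle for no effect and reference inhibitor for full effect; nearly all actives have a fitted effect of over 55% in size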
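Activity was derived from the fluorescence gain between first and third kinetic reads (60 s intervals, ex 525/em 598 nm) after 50 nM THF-abasic TAMRA/BHQ-2 duplex was added to 0.75 nM APE1 preincubated 15 min with compound.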
RECQ1 helicase = qHTS Assay for Inhibitors of RecQ-Like Dna Helicase 1 (RECQ1); AID 2549, 2010; 0.54% of 240,000 active; Potency, µM (doses to about 57.3 µM), without a hit: at the top dose activity, negative = inhibition, usual class: inhibitors; RECQ1 DNA unwinding, red fluorescence kinetic read; ATP-dependent DNA helicase Q1 (Homo sapiens), P46063;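 further: plate controls were vehicle for no effect and no enzyme for full effect; nearly all actives have a fitted effect of over 30% in size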
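50 nM RECQ1T1 preincubated 15 min with compound in Tris pH 8.0 buffer with MgCl2, DTT, Tween-20 and 2.5 ug/ml poly(dI-dC); started with 200 nM TAMRA/BHQ-2 forked duplex and 2 mM ATP. Unwinding read as fluorescence (525/598 nm), two reads 2 h apart.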
LMNA splice mod = qHTS Assay for Modulators of Lamin A Splicing | 0.01% of 200,000 active | HeLa LMNA splicing GFP/RFP minigene ratio, 48 h | Potency, µM (titrated, usually from 46.1 µM), inactives show at the top dose ratio change, negative = inhibition, actives largely listed as inhibitors; active means well fitted inhibition curve with a large enough effect in the signal ratio, with a control signal flat, not every such curve was filed as active; inconclusive means small, poorly fitted or top-dose-only effect, or effect the other way, or a change in a side signal; the % refers to the signal ratio
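Read-out is the ratio of GFP to DsRed2 object intensity, acquired by 488 nm laser-scanning cytometry on HeLa lamin A-EGFP minigene reporter cells. Compound incubation 48 hrs at 37 °C in Opti-MEM with 2% FBS; DMSO 0.5% final.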
KAT2A inh = qHTS Assay for Inhibitors of GCN5L2. GCN5L2 HAT assay, ThioGlo1 CoA-SH fluorescence. Histone acetyltransferase KAT2A (Homo sapiens), Q92830. 0.21% of 390,000 active. AID 504327, 2011. Potency, µM (doses to about 58.9 µM), for inactives: at the highest dose activity change, negative = inhibition, hits mostly inhibitors
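ThioGlo1-coupled HAT assay: 20nM GCN5L2, 70uM acetyl-CoA, 75uM H3(1-25) peptide, pH 7.5. Fluorescence read at 340/540nm at start and after 20 min at room temperature.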
The depositor's hits bear a star; i = inactive; ? = inconclusive; nt = no result given; [ ] = dose if it differs, or a comment. Most compounds without a hit are left out; they make up all but 0.9% or so of the library. Unless noted, the call rests on the fitted dose curve; in most records, active means well fitted curve in the direction sought with a large enough effect; inconclusive means small, poorly fitted or top-dose-only effect, or another doubt; inactive means no such curve, though single readings can be large; an effect the other way counts as inactive or inconclusive. Unless noted, on the % scale 0 is the no-effect control and ±100 the full control effect; potency means the concentration at half of the fitted maximal effect.

SMILES	BLM helicase inh	TDP1 inh	APE1 inh	RECQ1 helicase	LMNA splice mod	KAT2A inh
COc1ccc(C2c3c(ncn(Cc4ccccc4)c3=N)Oc3ccc4ccccc4c32)cc1OC (configuration not stated)	nt	10%	nt	nt	nt	nt
O=c1c2cc(F)ccc2sn1-c1ccccc1	nt	1%	39%	nt	nt	1.1µM*
CNC1=C(Br)C(=O)c2ccncc2C1=O	14µM*	1%	?	0%	nt	nt
O=C1OCC2OC(O)C(O)C(O)C2OC(=O)c2cc(O)c(O)c(O)c2-c2c(O)c(O)c3oc(=O)c4c(c(O)c(O)c5oc(=O)c2c3c54)-c2c1cc(O)c(O)c2O (configuration not stated)	0.71µM*	0.14µM*	0.035µM*	0.4µM*	nt	-1%
CC(C)(C)n1ncc2c(=O)n(Cc3cccc(OC(F)(F)F)c3)cnc21	nt	nt	-4%	nt	nt	nt
O=C(N[C@@H]1C/C=C\C[C@@H](CC(=O)N(CCO)Cc2ccccc2)C(=O)NCCOC1=O)OCC1c2ccccc2-c2ccccc21	nt	-2%	24µM*	nt	nt	-1%
CC(=O)N1c2ccccc2[C@@H](C)[C@@H]1C	nt	2%	61%	nt	nt	-3%
N#C/C(=C\c1ccc(O)c(O)c1)C(=O)NCCCc1ccccc1	?	11%	5%	16µM*	?	-25%
Cc1ccc(-n2ncc3c(=O)n(CC(N)=O)cnc32)cc1C	-3%	nt	-5%	nt	nt	4µM*
CC(C)c1cc(C(C)C)c(S(=O)(=O)Nc2cccc3cccnc23)c(C(C)C)c1	-9%	16%	-4%	i	nt	nt
CCCCCC(O)c1ccc([C@H]2CCC(=O)[C@@H]2CCCCCCC(=O)O)cc1 (some centres not stated)	1%	7%	13%	-9%	nt	31%
CN(C)c1ccc(-c2cc[nH]c(=O)c2N)cc1	nt	9%	nt	nt	nt	nt
COc1ccc(-c2nnc(SCC(=O)Nc3cccc(C(F)(F)F)c3)nc2-c2ccc(OC)cc2)cc1	-9%	6%	nt	nt	?	-1%
O=c1c2ccccc2[nH]c2ccc(O)cc12	-14%	40µM*	?	nt	nt	-15%
COc1ccc(-c2c(-c3ccc(OCC(=O)NN)cc3O)n[nH]c2C(F)(F)F)cc1	13µM*	0%	-3%	4%	0%	-9%
Cc1nnsc1NC(=O)OCc1ccc(Cl)cc1Cl	1%	4%	-6%	-5%	3%	11µM*
Cn1c(/C=C/c2ccccc2[N+](=O)[O-])nc2ccccc2c1=O	-4%	5µM*	15%	nt	nt	-3%
O=C(NCCc1ccccc1)c1nnc(CS(=O)(=O)c2ccccc2)o1	-1%	nt	22%	nt	nt	4.5µM*
COc1cc(/C=C2\SC(=S)N(NC(=O)c3cccnc3)C2=O)ccc1O	-4%	0%	?	25µM*	nt	-5%
O=C(N/N=C/c1cc(Br)c(O)c(Br)c1O)c1ccc2c(c1)OCCO2	-13%	4%	-15%	nt	nt	-4%
O=C(O)c1cc(O)c2c(c1)[C@@H]([C@H]1c3cc(C(=O)O)cc(O)c3C(=O)c3c(O[C@@H]4O[C@H](CO)[C@@H](O)[C@H](O)[C@H]4O)cccc31)c1cccc(OC3O[C@H](CO)[C@@H](O)[C@H](O)[C@H]3O)c1C2=O (some centres not stated)	nt	nt	0.084µM*	nt	nt	0.5µM*
CN(C)C(=O)c1ccc(-c2cncnc2NCc2cccs2)cc1	3%	28µM*	2%	-13%	-2%	-27%
O=C1NC(=S)S/C1=C\c1coc2ccc(O)cc2c1=O	-1%	nt	-9%	-20%	nt	-6%
Cc1cc(C(F)(F)F)nn1CC(=O)NNC(=S)Nc1ccc(Cl)cc1	0%	12%	-5%	-2%	6%	0%
O=C(NNC(=O)c1ccccc1Br)c1ccc2nc[nH]c2c1	-20%	11µM*	?	nt	nt	-26%
SMILES	BLM helicase inh	TDP1 inh	APE1 inh	RECQ1 helicase	LMNA splice mod	KAT2A inh
O=C(COc1ccc(Cl)cc1Cl)Nc1ccc(C(=O)Nc2ccccc2C(=O)O)cc1	?	50µM*	-5%	nt	nt	?
N#Cc1nc(-c2cccs2)oc1NCCCN1CCOCC1	2%	-3%	1%	-5%	1%	35µM*
CCOC(=O)C1=C(C)N(C)C(=S)N(C)C1c1ccc(OC)cc1 (configuration not stated)	1%	2%	-2%	-1%	nt	-4%
CCOc1c2ccc(C(=O)N[C@H](C)C3CCCCC3)cc2nn1CC	0%	2%	-2%	-9%	-1%	0.89µM*
CCN(CCO)c1ncnc2c1sc1nc(C(C)C)c3c(c12)CC(C)(C)OC3	-1%	-2%	3%	-10%	10%	-5%
CC(C)(C)OC(=O)NCc1nnc(-c2cc3ccccc3[nH]2)o1	nt	0%	nt	nt	nt	nt
Cc1ccc(CNc2ncnc3ccc(-c4ccc5c(c4)OCO5)cc23)o1	nt	3%	nt	nt	nt	nt
CC[C@H]1OC(=O)[C@H](C)C(=O)[C@H](C)[C@@H](O[C@@H]2O[C@H](C)C[C@H](N(C)C)[C@H]2O)[C@](C)(OC)C[C@@H](C)C(=O)[C@H](C)[C@H]2N(CCCCn3cnc(-c4cccnc4)c3)C(=O)O[C@]12C	nt	nt	-4%	nt	nt	nt
CCOc1ccc(C=C2SC(=O)N(CCN)C2=O)cc1	44%	11%	-6%	-2%	nt	-29%
C=CCN(CC=C)S(=O)(=O)c1ncn[nH]1	-3%	40µM*	-5%	-15%	2%	7%
C[C@H]1Cc2c(-c3ccccc3)nc3c(c2CO1)CN(C(=O)c1cc(I)ccc1F)CC3	-6%[12.4 µM]	9%[12.3 µM]	-6%[12.4 µM]	5%[11.5 µM]	11%[9.22 µM]	nt
Cc1ccc(C2=NS(=O)(=O)N(C)C(C(=O)N3CCOCC3)=C2)cc1	4%	nt	13%	nt	nt	10µM*

Assay outcomes as filed in PubChem.
